# Sm TGR block = S. mansoni TGR enzyme inhibition; Potency, µM (series often up to 114 µM), hits mostly inhibitors; purified TGR, DTNB reduction, TNB absorbance 405 nm; 360,000 tested, 3% active; Q962Y6; further: nearly all actives have a fitted effect of over 60% in size
#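 TGR 20 nM + NADPH 100 uM (dispensed conc.), cpd preinc 15 min RT; start with NADPH (500 uM addition) then DTNB (15 mM addition). Kinetic TNB absorbance, 405 nm filter. Four-parameter Hill fit across titration.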
# NS1 function inh = blocks influenza NS1 protein function; Potency, µM (top dose mostly 46.1 µM); 270,000 tested, 0.4% active; AID 2326; calls by dose curve; further: actives are rising curves; nearly all actives have a fitted effect of over 50% in size
#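 S. cerevisiae expressing influenza A NS1, grown in glucose, washed, then diluted 1:100 into pH 6.0 -URA galactose medium with 23 nl compound. Growth recovery read as OD600; NS1-free strain serves as control.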
# Pf growth 48h = P. falciparum growth inhibition at 48 hours (one generation); P. falciparum luciferase growth in erythrocytes, 48 h; 310,000 tested, 5.9% active; AID 504832; Potency, µM (series often up to 28.7 µM), usual class: inhibitors
#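 First compound was added to culture medium, then infected red cells at 0.1% parasitemia and 2% hematocrit (final). After incubation at 37 C under 5% CO2, luciferase detection reagent was dispensed and light output recorded.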
# AMA1-RON2 inh = AMA1-RON2 (P. falciparum) interaction inhibition; AlphaScreen AMA1-biotinylated RON2 peptide binding; Potency, µM (top dose mostly 58.2 µM), hits mostly inhibitors; 360,000 tested, 0.2% active; AID 720542; further: nearly all actives have a fitted effect of over 45% in size
#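 AMA1 (3D7) with his tag at 25 nM final met compounds first, then biotinylated RON2 peptide at 25 nM; detection used donor plus acceptor beads, 10 µg/mL apiece, read by AlphaScreen after 30 min at room temperature.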
# Pf growth 96h = P. falciparum growth inhibition at 96 hours; Potency, µM (top dose mostly 28.7 µM), hits mostly inhibitors; 320,000 tested, 6.9% active; P. falciparum luciferase reporter growth, 96 h
#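 Two-generation exposure (96 h) targets delayed-death phenotype. Reporter parasites carrying integrated firefly luciferase, in red cells at 2% hematocrit and 0.05% parasitemia final, kept at 37 C, 5% CO2; luminescence loss indicates inhibition.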
# Hits are given with their value; i = inactive; ? = inconclusive; nt = no result given; [ ] = another dose, or the depositor's remark. An excerpt weighted towards active compounds, which were near 11% of everything screened. Unless noted, the call rests on the fitted dose curve; in most records, active means well fitted curve in the direction sought with a large enough effect; inconclusive means small, poorly fitted or top-dose-only effect, or another doubt; inactive means no such curve, though single readings can be large; an effect the other way counts as inactive or inconclusive.
SMILES,Sm TGR block,NS1 function inh,Pf growth 48h,AMA1-RON2 inh,Pf growth 96h
Cn1ccc(NC(=O)Nc2cccc([N+](=O)[O-])c2)n1,i,i,?,i,i[5.75 µM]
CC(=O)c1ccc(NC(=O)CSc2ccc(-c3ccco3)nn2)cc1,22µM,i,i,i,?
COc1ccc(Br)cc1/C=N/Nc1ccccn1,i,i,i,i,?
COc1ccc(S(=O)(=O)NCc2cccnc2)c(Cl)c1Cl,nt,nt,nt,i,nt
O=C(CCCl)N1c2ccccc2C=Cc2ccccc21,nt,nt,nt,i,nt
COc1cc(C2SCC(=O)N2c2nnc(C34CC5CC(CC(C5)C3)C4)s2)cc(OC)c1OC (stereo not given),i,i,15µM,i,i
CCOc1ccc(NC(=S)N(CCN2CCOCC2)Cc2ccc3c(c2)CCCN3CC)cc1,i,nt,?,i,?
S=C(NCCc1ccncc1)Nc1cccc2ccccc12,14µM,i,i,i,i
Nc1nc(COC(=O)C2CC(=O)N(CCc3ccccc3)C2)nc(Nc2ccccc2)n1 (stereo not given),i,nt,i,i,?
CC1Oc2ccccc2N(CC(=O)NCc2ccc3c(c2)OCO3)C1=O (stereo not given),i,i,i,i,12µM
Cc1cc(C)c2c(c1C)C(=O)CCC2,nt,nt,nt,i,nt
O=c1[nH]c2ccccc2cc1CN(Cc1ccco1)S(=O)(=O)c1ccc(F)cc1,?,i,i,i,i
CCOc1ccccc1NC(=O)c1cccc(NC(=O)CC(c2ccccc2)c2ccccc2)c1,i,?,?,i,?
COc1ccc(NC(=O)N(C)C[C@H]2Oc3ccc(NC(=O)Nc4c(C)noc4C)cc3C(=O)N([C@H](C)CO)C[C@@H]2C)cc1,nt,nt,nt,i,nt
CCOC(=O)c1ccc(NC(=O)c2cc3c(=O)n(C)c4ccccc4c3n2C)cc1,i,nt,nt,nt,nt
CCc1nnc2n1N=C(c1ccc(-c3cc(Cl)ccc3Cl)o1)CS2,i,i,nt,i,9.28µM
CCN1CCCc2cc(CN(CCN3CCOCC3)C(=S)Nc3cccc(Cl)c3)ccc21,i,nt,?,3.55µM,i
CC(=O)Nc1ccc(NC(=O)CSc2ccc(-c3cccs3)nn2)cc1,i,nt,i,i,i
Cc1onc(-c2c(F)cccc2Cl)c1C(=O)OCC(=O)NC1CC1,i,nt,i,i,i
Cc1cc(C)nc(SCc2nnc(SCC(=O)Nc3ccc(C)c(C)c3)n2Cc2ccco2)n1,?,i,?,i,13µM
O=C(COc1ccccc1[N+](=O)[O-])NCCCN1CCCC1=O,i,nt,i,i,i
O=C(CNC(=O)c1ccc(Br)cc1)NCCc1nc2ccccc2[nH]1,i,?,nt,i,i
CCc1ccc(/C=C/C(=O)c2c(C)cc(C)[nH]c2=O)cc1,?,i,9.3µM,i,i
COC(=O)C1CCN(S(=O)(=O)c2cc3c4c(c2)C(C)C(=O)N4CCC3)CC1 (stereo not given),i,nt,nt,nt,nt
Fc1cccc(NC(=S)NNc2c3ccccc3nc3ccccc23)c1,i,nt,2.08µM,?,i
SMILES,Sm TGR block,NS1 function inh,Pf growth 48h,AMA1-RON2 inh,Pf growth 96h
Cc1ccc(Cl)cc1NC(=O)Nc1cccc(OCc2cc(=O)n3ccccc3n2)c1,i,nt,nt,nt,nt
Cc1ccccc1COC(=O)c1cc([N+](=O)[O-])ccc1N1CCOCC1,i,i,i,i,?
COC(=O)c1c(C)[nH]c(C=Nc2ccc(OC)cc2)c1C,i,i,i,i,i
COc1cc(CN(C2CCCCC2)S(=O)(=O)c2ccc(S(=O)(=O)N(C)C3CCCCC3)cc2)cc(OC)c1OC,i,?,?,i,8.28µM
CN1c2ccccc2C(C)(C)C12C=Nc1c(ccc3ccccc13)O2 (stereo not given),20µM,i,?,i,?
O=C(N/N=C/c1cc([N+](=O)[O-])ccc1O)c1cccc2cc[nH]c12,i,i,?,i,3.7µM
Cc1cccc(OCCn2c(-c3ccc(Cl)cc3)nc3ccccc3c2=O)c1C,i,nt,nt,nt,nt
Cc1ccc(C)c(SCC(=O)OCC(=O)c2ccco2)c1,40µM,i,i,i,i
CCOc1ccc(-n2c(-c3ccc(OC)cc3)c[n+]3c2CCCCC3)cc1,i,i,0.74µM,i,?
CCCSc1ccc([C@@H]2[C@H]3C(=O)N(CC)C(=O)[C@H]3[C@]3(C(=O)OC)CCCN23)cc1,i,nt,9.28µM,i,14.7µM
COc1ccc(N2CCN(c3ccc(NC(=O)/C=C\C(=O)O)cc3)CC2)cc1,i,i,3.3µM,i,?
CCOC(=O)Cn1c(C)[n+](CC(=O)c2ccccc2)c2ccccc21,i,i,?,i,5.22µM
COc1cc(C(=O)Nc2ccc(S(=O)(=O)Nc3cnc4ccccc4n3)cc2)cc(OC)c1OC,i,?,?,i,12µM
COc1ccc(C2c3ccc4ccccc4c3Oc3ncn(Cc4ccco4)c(=N)c32)cc1OC (stereo not given),i,?,13.1µM,i[11.6 µM],?
COc1cc(OC)c(NC2=CC(=O)C(=O)c3ccccc32)cc1Cl,?,i,0.329µM,i,i
CC(=O)N1c2ccccc2C(C)(c2ccc(C)cc2)CC1(C)C (stereo not given),i,nt,nt,nt,nt
CCNC(=O)CC1C(=O)N(c2ccccc2)C(=O)N1CCc1ccc(OC)cc1 (stereo not given),i,i,i,i,11.7µM
Cc1csc(NC(=O)CCSCCc2ccccn2)n1,i,i,nt,i,9.3µM
CNC(=O)CSc1nnc(-c2ccccn2)n1Cc1ccco1,i,i,i,i,i
CC(CC(=O)NNC(=O)c1cccc(Cl)c1)c1ccccc1 (stereo not given),i,i,i,i,i
CC1CCCCN1CCNC(=O)c1ccc2c(c1)N(Cc1ccccc1F)C(=O)c1ccccc1S2=O (stereo not given),i,i,?,i,5.9µM
C1CCN2CC3CC(CN4CCCC[C@@H]34)[C@H]2C1,nt,nt,nt,i,nt
COc1ccc2[nH]cc(/C=C/c3cc[n+](C)cc3)c2c1,i,i,1µM,i,0.47µM
COc1ccc(NC2=C(NC(C)=O)C(=O)c3ccccc3C2=O)cc1,i,i,?,i,i
CC(=O)Nc1cccc(C(=O)N/N=C/c2ccccc2F)c1,i,i,i,i,6.6µM
SMILES,Sm TGR block,NS1 function inh,Pf growth 48h,AMA1-RON2 inh,Pf growth 96h
O=C(Nc1ccccc1C(=O)NC1CCCCC1)c1ccco1,i,i,i,i,?
COc1ccc(Cl)cc1NC(=O)CSc1nc2ccccc2nc1N1CCCCC1,i,nt,nt,nt,nt
CCN(CC)S(=O)(=O)c1cccc(NC(=O)/C=C/c2ccc([N+](=O)[O-])cc2)c1,i,i,i,i,?
CCc1ccc(/C=C2/SC(=S)N(CCC(=O)Nc3cccnc3)C2=O)cc1,i,i,i,i,?
COc1ccc(C(=O)N(Cc2ccccc2)c2cccc(C)c2)cc1S(=O)(=O)N1CCOCC1,i,nt,10µM,i,5.2µM
Cc1ccc(-n2nc(C)c(C(=O)Nc3cccc(C(=O)NC4CC4)c3)n2)c(C)c1,i,nt,?,i,15µM

# Source: PubChem BioAssay
